# Assay results published in PubChem BioAssay.
# Activity calls are given as the source filed them. Unless noted, the rule behind the calls is not given here.
# Assays:
# [1] = HepG2 liver cancer cell viability effects, profiling panel, resazurin fluorescence, 24 h, PK04 Diversity Set (AID 1172); conditions: higher = more signal
# [2] = basal S. cerevisiae growth modulation, no modifier, primary screen, OD600, strain BY4716, 24 h, basal condition (AID 1173); conditions: OD600, 24 h, higher = more signal, called active from +8 up or from −8 down
# [3] = MM1S myeloma cell viability, profiling panel, resazurin fluorescence, basal, 24 h, PK04 Diversity Set (AID 1174); conditions: higher = more signal, called active from +8 up or from −8 down;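 note: MM1S multiple myeloma cell line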
# [4] = molecular target: Dihydroorotate dehydrogenase (quinone), mitochondrial (Plasmodium falciparum (isolate 3D7)) (UniProt Q08210); assay: PfDHODH enzyme inhibitors, primary screen, biochemical, C-terminal His tag, absorbance 600 nm (AID 1175); conditions: DCIP absorbance 600 nm, higher = more signal, called active from +8 up or from −8 down;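 note: recombinant parasite enzyme with a five histidine tag at its C terminus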
# Chain of Dihydroorotate dehydrogenase (quinone), mitochondrial (Plasmodium falciparum (isolate 3D7)) (Q08210 whole entry, looked up): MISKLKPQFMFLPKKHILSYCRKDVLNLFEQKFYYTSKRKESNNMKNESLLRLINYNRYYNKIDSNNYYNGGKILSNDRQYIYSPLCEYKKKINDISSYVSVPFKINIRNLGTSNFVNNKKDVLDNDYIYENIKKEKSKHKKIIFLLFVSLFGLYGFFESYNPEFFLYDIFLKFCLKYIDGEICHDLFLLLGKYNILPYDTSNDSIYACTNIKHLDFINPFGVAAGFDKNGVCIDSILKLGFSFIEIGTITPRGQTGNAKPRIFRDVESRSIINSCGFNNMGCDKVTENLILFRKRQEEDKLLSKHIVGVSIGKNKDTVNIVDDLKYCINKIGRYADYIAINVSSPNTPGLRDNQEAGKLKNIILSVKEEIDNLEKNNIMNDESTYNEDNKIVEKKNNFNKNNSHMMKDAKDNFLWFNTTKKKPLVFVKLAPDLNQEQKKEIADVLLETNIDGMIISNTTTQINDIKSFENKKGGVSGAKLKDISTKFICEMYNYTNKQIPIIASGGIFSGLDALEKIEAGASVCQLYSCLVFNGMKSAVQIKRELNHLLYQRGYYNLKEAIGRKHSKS
# [5] = P. aeruginosa biofilm formation inhibitors, primary screen, strain PAO1, LB-PBS medium, absorbance 600 nm (AID 1176); conditions: P. aeruginosa PAO1 growth/biofilm, A600, 12 h; higher = more signal
# [6] = S. cerevisiae RM11-1a growth modifiers, primary screen, strain RM11-1a, OD600, basal, 24 h (AID 1177); conditions: OD600, 24 h, higher = more signal, called active from +8 up or from −8 down;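 note: cultures grown under basal conditions with no added stressor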
# [7] = E. coli acrAB mutant growth effects, primary screen, E. coli filamentation inducers, strain DRC39, OD650, 24 h (AID 1178); conditions: higher = more signal, called active from +8 up or from −8 down;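 note: growth measured as culture turbidity by optical density at 650 nm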
# [8] = E. coli acrAB mutant growth effects, primary screen, E. coli filamentation inducers, strain DRC39, OD650, 48 h (AID 1179);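 note: screen aims at cell division blockers that make cells filament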; conditions: E. coli DRC39 delta-acrAB growth, higher = more signal, called active from +8 up or from −8 down
# [9] = RPMI8226 myeloma cell viability, profiling panel, resazurin fluorescence, basal, 24 h, PK04 Diversity Set (AID 1180); conditions: higher = more signal;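 note: RPMI8826 multiple myeloma cell line at 5000 cells per well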
# [10] = molecular target: E3 ubiquitin-protein ligase XIAP (Homo sapiens) (UniProt P98170); assay: XIAP binders, primary screen, biophysical, small-molecule microarray, fluorescence 635 nm (AID 1181); conditions: small-molecule microarray binding, higher = more signal;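 note: score merges 667 nm emission and signal to noise over triplicate slides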
# Chain of E3 ubiquitin-protein ligase XIAP (Homo sapiens) (P98170 whole entry, looked up): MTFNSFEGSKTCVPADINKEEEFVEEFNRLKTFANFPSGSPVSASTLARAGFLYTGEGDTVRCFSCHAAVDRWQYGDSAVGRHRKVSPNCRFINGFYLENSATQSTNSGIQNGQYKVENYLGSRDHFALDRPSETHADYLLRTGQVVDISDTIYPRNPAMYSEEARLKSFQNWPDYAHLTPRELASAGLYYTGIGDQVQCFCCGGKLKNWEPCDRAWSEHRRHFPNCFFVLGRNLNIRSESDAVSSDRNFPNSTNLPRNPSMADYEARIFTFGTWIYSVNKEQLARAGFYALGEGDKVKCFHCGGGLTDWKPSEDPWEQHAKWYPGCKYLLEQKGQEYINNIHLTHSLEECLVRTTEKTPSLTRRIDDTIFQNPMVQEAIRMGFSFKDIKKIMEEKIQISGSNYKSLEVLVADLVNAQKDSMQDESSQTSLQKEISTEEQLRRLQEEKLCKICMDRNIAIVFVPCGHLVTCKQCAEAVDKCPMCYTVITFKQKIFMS
# [11] = test system: XIP peptide (Xip251-270) binding; assay: small-molecule binders of XIP peptide, primary screen, biochemical, small-molecule microarray, fluorescence 635/667 nm, 0.1 µg/mL protein (AID 1182); conditions: fluorescent protein binding, 635 nm, higher = more signal, called active from +8 up or from −8 down
# [12] = test system: XIP peptide (Xip251-270); assay: small-molecule binders of XIP peptide, primary screen, biochemical, small-molecule microarray, fluorescence 635/667 nm, 0.5 µg/mL protein (AID 1183); conditions: small-molecule microarray binding, fluorescence 635 nm; higher = more signal
# [13] = Plasmodium falciparum growth inhibition, primary screen, strain 3D7, DAPI fluorescence, 100 nL (AID 1184);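 note: parasites grown inside human red blood cells in medium with human serum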; conditions: P. falciparum 3D7 growth, 3 d, higher = more signal
# [14] = molecular target: Homeobox protein Hox-A13 (Mus musculus) (UniProt Q62424); assay: inhibitors of HoxA13-DNA binding, primary screen, biochemical, fluorescence polarization, labeled oligonucleotide (AID 1185); conditions: 15 min, higher = more signal, called active from +8 up or from −8 down
# Chain of Homeobox protein Hox-A13 (Mus musculus) (Q62424 whole entry, looked up): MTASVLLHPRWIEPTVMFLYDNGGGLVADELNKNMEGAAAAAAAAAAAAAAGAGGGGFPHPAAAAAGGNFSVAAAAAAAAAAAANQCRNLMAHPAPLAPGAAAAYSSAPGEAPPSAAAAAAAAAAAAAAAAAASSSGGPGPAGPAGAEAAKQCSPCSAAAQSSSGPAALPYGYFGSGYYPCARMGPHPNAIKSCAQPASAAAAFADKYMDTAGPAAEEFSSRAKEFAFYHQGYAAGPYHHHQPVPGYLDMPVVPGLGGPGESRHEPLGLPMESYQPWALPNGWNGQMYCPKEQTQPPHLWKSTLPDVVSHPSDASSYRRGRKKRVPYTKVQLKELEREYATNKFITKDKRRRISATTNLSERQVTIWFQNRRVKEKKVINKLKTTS
# [15] = inhibitors of hydroxyurea-induced Chk1 phosphorylation, primary screen, imaging, HeLa, phospho-Chk1 antibody, percent positive cells (AID 1186); conditions: hydroxyurea-induced phospho-Chk1 immunofluorescence imaging, higher = more signal
# [16] = inhibitors of hydroxyurea-induced Chk1 phosphorylation, primary screen, imaging, HeLa, phospho-Chk1 nuclear intensity (AID 1187); conditions: hydroxyurea-induced phospho-Chk1 immunofluorescence imaging, higher = more signal
Structure (SMILES),z-score [1],z-score [2],z-score [3],composite z-score [4],z-score [5],z-score [6],z-score [7],z-score [8],z-score [9],composite z-score [10],composite z-score [11],composite z-score [12],z-score [13],z-score [14],z-score [15],z-score [16]
COc1cc(NN2C(C(O)c3ccco3)C=CC3C(=O)N(C)C(=O)C32)cc(OC)c1OC (centres undefined),-1.41,0.753 (inactive),-1.76 (inactive),-0.139 (inactive),0.711 (inactive),0.322 (inactive),-1.02 (inactive),-0.941 (inactive),-1.98,0.391,-0.0656 (inactive),-0.423,-0.188,-3.41 (inactive),0.476 (inactive),0.18 (inactive)
C[C@@H]1NC(=O)[C@@H](Cc2ccccc2)NC(=O)[C@@]23C(=O)N[C@@H](Cc4ccccc4)C2[C@H](C)[C@@]2(C)O[C@H]2C3/C=C/C/C=C\CNC1=O (some centres undefined),-1.2,0.318 (inactive),0.0992 (inactive),0.0303 (inactive),0.413 (inactive),0.652 (inactive),-0.811 (inactive),-0.863 (inactive),0.329,-0.0138,-0.274 (inactive),0.711,-0.132,-6.78 (inactive),-0.115 (inactive),-0.328 (inactive)
CC(C)C(CO)N1C(=O)[C@@H]2C3C(=O)OCCC/C=C\[C@H]3OC23C=CCN(c2ccc4ccccc4c2)C(=O)[C@@H]13 (some centres undefined),-0.507,0.267 (inactive),-0.235 (inactive),-0.42 (inactive),-0.292 (inactive),-0.259 (inactive),-0.275 (inactive),-0.24 (inactive),-0.344,0.683,0.0076 (inactive),0.0118,0.674,-6.34 (inactive),0.467 (inactive),0.516 (inactive)
Cc1ccc(S[C@]2(C(=O)NCCN3CCOCC3)CC(=O)N(Cc3ccccc3Cl)[C@@H]2c2ccc(CO)cc2I)cc1,0.466,-3.6 (inactive),-2.72 (inactive),-0.576 (inactive),0.379 (inactive),-1.66 (inactive),0.392 (inactive),0.475 (inactive),-1.7,-0.259,0.676 (inactive),0.433,-0.244,-2.18 (inactive),0.0327 (inactive),0.421 (inactive)
COC(=O)[C@@]1(Cc2ccc(OC)cc2)[C@H]2c3cc(C(=O)N(C)C)n(Cc4ccc(OC(F)(F)F)cc4)c3C[C@H]2CN1C(=O)c1ccccc1,-0.409,0.633 (inactive),-6.89 (inactive),0.546 (inactive),0.619 (inactive),1.63 (inactive),-0.728 (inactive),-0.804 (inactive),-3.56,0.422,-0.202 (inactive),0.112,-1.42,-5.65 (inactive),0.154 (inactive),-0.666 (inactive)
COCCCNC(=O)[C@@H]1c2ccccc2C(=O)N(C(C)C)[C@H]1c1ccc(CO)cc1,-0.388,0.214 (inactive),0.054 (inactive),0.367 (inactive),0.168 (inactive),1.03 (inactive),0.0099 (inactive),-0.525 (inactive),-0.0303,-0.127,0.147 (inactive),-0.0343,-0.324,-1.03 (inactive),-0.244 (inactive),-0.504 (inactive)
O=C1O[C@@H](c2ccccc2)[C@@H](c2ccccc2)N2[C@@H](c3ccc(OCCO)cc3)[C@]3(C(=O)Nc4ccc(C#CC5=CCCCC5)cc43)[C@@H](C(=O)NC[C@H](O)c3ccccc3)[C@H]12,-0.661,1.49 (inactive),-1.94 (inactive),-0.729 (inactive),3.14 (inactive),2.72 (inactive),-0.107 (inactive),-0.245 (inactive),-3.11,-0.118,0.127 (inactive),0.693,-1.35,3.28 (inactive),0.27 (inactive),0.433 (inactive)
O=C1C[C@]2(c3ccc([N+](=O)[O-])cc3)C(=O)N(C3CC3)c3cc(CO)ccc3[C@H]2N1CC12CC3CC(CC(C3)C1)C2,-0.742,0.359 (inactive),-0.118 (inactive),-3.84 (inactive),0.677 (inactive),0.866 (inactive),-0.292 (inactive),-0.616 (inactive),0.0683,-0.158,0.196 (inactive),0.463,-1.38,-0.902 (inactive),-0.0994 (inactive),-0.497 (inactive)
CCOC(=O)C[C@H]1[C@H](OC(=O)Cc2ccc3c(c2)OCO3)[C@@H](NC(=O)c2ccc3ccccc3n2)c2cc(OCCCO)ccc2N1C(=O)c1ccccc1,0.374,-0.407 (inactive),-1.51 (inactive),-0.32 (inactive),-0.325 (inactive),0.946 (inactive),-0.247 (inactive),0.208 (inactive),-0.139,0.134,0.269 (inactive),0.256,-1.03,-2.41 (inactive),-0.705 (inactive),-0.277 (inactive)
[N-]=[N+]=Nc1ccccc1C[C@]1(C(=O)NCCN2CCOCC2)COC(c2ccc(OCCCO)cc2)=N1,1.14,-1.84 (inactive),0.892 (inactive),0.137 (inactive),0.289 (inactive),-0.71 (inactive),0.947 (inactive),0.361 (inactive),1.13,-0.237,0.728 (inactive),0.256,-1.06,-6.04 (inactive),-0.566 (inactive),-0.17 (inactive)
COC(=O)[C@@H]1N=C(c2ccc(OCCCO)cc2)O[C@@H]1C,0.38,0.0443 (inactive),-0.341 (inactive),-0.403 (inactive),-0.689 (inactive),0.895 (inactive),0.52 (inactive),1.13 (inactive),0.945,0.105,0.0312 (inactive),0.232,0.985,-2.44 (inactive),-0.749 (inactive),-0.626 (inactive)
O=C1N(Cc2ccccc2)c2ccccc2C[C@]12N=C(c1ccc(OCCCO)cc1)O[C@@H]2c1ccccc1,-0.658,0.0989 (inactive),-2.55 (inactive),0.581 (inactive),1.58 (inactive),1.29 (inactive),0.223 (inactive),-0.2 (inactive),-2.6,-0.135,-0.12 (inactive),0.59,-2.37,-3.59 (inactive),-0.0747 (inactive),-0.154 (inactive)
C=CC[C@@]1(C(=O)NCCCOC)N=C(c2ccc(OCCCO)cc2)O[C@@H]1c1ccccc1,-0.843,-1.85 (inactive),-0.203 (inactive),-1.65 (inactive),-0.375 (inactive),-1.27 (inactive),-0.12 (inactive),1.13 (inactive),-0.1,0.065,1.42 (inactive),0.805,-1.95,-4.75 (inactive),-0.339 (inactive),-0.343 (inactive)
COc1cc2c(cc1O)C=[N+](Cc1sc3ccccc3c1Cl)CC2,0.19,-1.04 (inactive),-1.01 (inactive),-1.18 (inactive),0.034 (inactive),-0.319 (inactive),0.81 (inactive),0.128 (inactive),-0.496,0.158,0.669 (inactive),0.133,-1.84,-5.22 (inactive),0.399 (inactive),0.9 (inactive)
NC(=O)NCC#Cc1ccc2c(c1)[C@]1(C(=O)N2)[C@H](c2ccccc2OCCO)N2[C@H](c3ccccc3)[C@H](c3ccccc3)OC(=O)[C@H]2[C@@H]1C(=O)NC[C@H](O)c1ccccc1,0.999,-0.589 (inactive),1.62 (inactive),-0.253 (inactive),0.601 (inactive),1.94 (inactive),1.22 (inactive),0.693 (inactive),0.462,0.254,0.427 (inactive),0.209,-0.521,-3.58 (inactive),-0.552 (inactive),-0.793 (inactive)
COCCOC(=O)N1C(=O)[C@@]2(c3cc(C#CC4=CCCCC4)ccc31)[C@H](C(=O)Nc1nc3ccccc3s1)[C@H]1C(=O)O[C@H](c3ccccc3)[C@H](c3ccccc3)N1[C@@H]2c1ccc(O)cc1,-0.263,-0.344 (inactive),-0.679 (inactive),0.347 (inactive),0.766 (inactive),-0.145 (inactive),-0.469 (inactive),-0.765 (inactive),-0.527,-0.138,-0.0082 (inactive),0.751,-0.259,-0.148 (inactive),-0.0232 (inactive),-0.0288 (inactive)
CCCNC(=O)[C@@H]1c2ccccc2C(=O)N(Cc2ccc(OC(F)(F)F)cc2)[C@H]1c1ccc(CO)cc1,0.266,0.0357 (inactive),0.186 (inactive),-0.966 (inactive),-0.217 (inactive),0.532 (inactive),0.659 (inactive),1.34 (inactive),0.584,0.155,0.688 (inactive),0.835,-0.997,-3 (inactive),-0.615 (inactive),-0.366 (inactive)
CC(C)C(CO)N1C(=O)[C@@H]2C3C(=O)OCCC/C=C\[C@H]3OC23C=CCN(Cn2nnc4ccccc42)C(=O)[C@@H]13 (some centres undefined),0.658,-0.133 (inactive),0.184 (inactive),-1.09 (inactive),0.233 (inactive),-0.0374 (inactive),0.246 (inactive),0.118 (inactive),0.37,-0.0367,-0.261 (inactive),0.348,0.596,-3.97 (inactive),-0.833 (inactive),-0.709 (inactive)
CCCC=C(CCC)[C@@H](NS(=O)(=O)c1ccc(C(F)(F)F)cc1)c1ccccc1,0.281,1.55 (inactive),-0.489 (inactive),0.348 (inactive),1.03 (inactive),1.84 (inactive),-0.763 (inactive),-0.197 (inactive),-0.683,-0.206,0.25 (inactive),-0.0998,-1.5,-0.64 (inactive),-0.0215 (inactive),-0.157 (inactive)
